Test results: the supplement of paper PMC10849652
The full data set covers some 7,900 targets. This sample favours those with a hit. About 0.6% of all pairs of compound and target were hits.

Tests used:
Assay in all cases: log2 fold change, soluble protein after heating vs DMSO (PISA); higher = thermal stabilisation; K562 cells, 10 uM, 30 min; active = over 0.2 and 3.5 SD of the protein, either way, in both replicates (recomputed)
[1] = compound: NC(=O)Nc1cc(-c2cccc(F)c2)sc1C(=O)N[C@H]1CCCNC1
Method in brief: (§1)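 K562 cells at 2×10^6 cells/mL were given 10 μM compound for 30 min. Aliquots then went through 3 min of heating across 48°C-58°C, were pooled, and were extracted in PBS with 0.5% NP-40 at 4°C, and the supernatant after 21,000xg for 90 min was quantified by TMTpro 16plex LC-MS/MS with channel sums equalised. Thermal stability relative to control samples, from duplicates, is given as log2 fold change.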

[2] = compound: NC(=O)c1cnc(N[C@@H]2CCCC[C@@H]2N)nc1Nc1cccc(-n2nccn2)c1
Method in brief: as §1

[3] = compound: NC1(c2ccc(-c3nc4ccn5c(=O)[nH]nc5c4cc3-c3ccccc3)cc2)CCC1
Method in brief: as §1

[4] = compound: NCC(=O)Nc1ccc(-n2nc(C(F)(F)F)cc2-c2ccc3c(ccc4ccccc43)c2)cc1
Method in brief: as §1

[5] = compound: Nc1ccccc1NC(=O)c1ccc(CNC(=O)OCc2cccnc2)cc1 [entinostat]
Method in brief: as §1

[6] = compound: O=C(CCCCCCC(=O)Nc1ccccc1)NO [vorinostat]
Method in brief: as §1

[7] = compound: O=C(CCCCCCNC(=O)c1cnc(N(c2ccccc2)c2ccccc2Cl)nc1)NO [citarinostat]
Method in brief: as §1

[8] = compound: O=C(O)c1ccc2c(c1)nc(Nc1cccc(Cl)c1)c1ccncc12 [silmitasertib]
Method in brief: as §1

[9] = compound: O=C1NC(=O)C(c2cnc3ccccn23)=C1c1cn2c3c(cc(F)cc13)CN(C(=O)N1CCCCC1)CC2
Method in brief: as §1

[10] = compound: c1cc(OCCN2CCCCC2)cc(-c2n[nH]c3ccc(-c4nnc[nH]4)cc23)c1
Method in brief: as §1

[11] = compound: c1cn2cc(-c3ccc4cn[nH]c4c3)nc(Nc3ccc(N4CCOCC4)cc3)c2n1 [entospletinib]
Method in brief: as §1

Measured: log2 fold change

PTPN12 (UniProt Q05209)
Sequence of UniProt Q05209 (Q05209 whole entry, looked up): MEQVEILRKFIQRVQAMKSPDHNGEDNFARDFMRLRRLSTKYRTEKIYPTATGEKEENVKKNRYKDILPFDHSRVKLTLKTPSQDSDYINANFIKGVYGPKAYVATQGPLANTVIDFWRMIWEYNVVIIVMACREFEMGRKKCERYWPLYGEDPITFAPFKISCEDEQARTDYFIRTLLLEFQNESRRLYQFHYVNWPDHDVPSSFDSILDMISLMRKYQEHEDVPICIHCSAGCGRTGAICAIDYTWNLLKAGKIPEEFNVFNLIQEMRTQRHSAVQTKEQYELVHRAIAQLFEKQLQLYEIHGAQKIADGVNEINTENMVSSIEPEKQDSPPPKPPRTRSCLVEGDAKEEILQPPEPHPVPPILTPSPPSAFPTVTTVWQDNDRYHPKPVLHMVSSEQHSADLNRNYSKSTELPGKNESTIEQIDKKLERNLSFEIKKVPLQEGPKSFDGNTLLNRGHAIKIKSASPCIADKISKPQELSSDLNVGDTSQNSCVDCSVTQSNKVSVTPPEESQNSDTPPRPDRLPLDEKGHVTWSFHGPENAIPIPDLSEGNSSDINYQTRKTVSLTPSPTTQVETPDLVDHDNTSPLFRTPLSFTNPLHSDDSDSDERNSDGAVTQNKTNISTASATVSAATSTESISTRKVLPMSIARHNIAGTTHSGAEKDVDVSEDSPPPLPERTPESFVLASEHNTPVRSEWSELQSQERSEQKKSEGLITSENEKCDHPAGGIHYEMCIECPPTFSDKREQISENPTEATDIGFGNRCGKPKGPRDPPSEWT
inactive: [1] 0.037 | [2] -0.023 | [3] -0.1 | [4] -0.012 | [5] 0.038 | [6] -0.01 | [7] 0.019 | [8] 0.163 | [9] 0.014 | [10] -0.015 | [11] -0.041

PGM3 isoform 4 (UniProt O95394)
Sequence of UniProt O95394 (O95394 whole entry, looked up): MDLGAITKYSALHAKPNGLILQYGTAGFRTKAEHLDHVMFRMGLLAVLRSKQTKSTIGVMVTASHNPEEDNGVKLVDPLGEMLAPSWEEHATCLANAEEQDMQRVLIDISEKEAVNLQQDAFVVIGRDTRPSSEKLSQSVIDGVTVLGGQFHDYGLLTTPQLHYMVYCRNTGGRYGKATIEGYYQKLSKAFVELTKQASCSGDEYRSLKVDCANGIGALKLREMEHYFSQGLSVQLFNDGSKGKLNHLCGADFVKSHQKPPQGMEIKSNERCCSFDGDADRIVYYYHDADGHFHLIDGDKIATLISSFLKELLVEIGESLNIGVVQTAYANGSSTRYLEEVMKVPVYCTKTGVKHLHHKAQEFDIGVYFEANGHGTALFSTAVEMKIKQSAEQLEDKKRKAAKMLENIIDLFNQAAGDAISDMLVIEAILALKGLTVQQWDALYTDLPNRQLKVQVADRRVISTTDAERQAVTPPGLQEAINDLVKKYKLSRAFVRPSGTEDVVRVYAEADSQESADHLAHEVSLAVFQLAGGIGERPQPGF
inactive: [1] -0.039 | [2] -0.118 | [3] -0.147 | [4] -0.063 | [5] 0.015 | [6] 0.061 | [7] 0.046 | [8] -0.012 | [9] -0.008 | [10] -0.024 | [11] -0.047

PSMC3 (UniProt P17980)
Sequence of UniProt P17980 (P17980 whole entry, looked up): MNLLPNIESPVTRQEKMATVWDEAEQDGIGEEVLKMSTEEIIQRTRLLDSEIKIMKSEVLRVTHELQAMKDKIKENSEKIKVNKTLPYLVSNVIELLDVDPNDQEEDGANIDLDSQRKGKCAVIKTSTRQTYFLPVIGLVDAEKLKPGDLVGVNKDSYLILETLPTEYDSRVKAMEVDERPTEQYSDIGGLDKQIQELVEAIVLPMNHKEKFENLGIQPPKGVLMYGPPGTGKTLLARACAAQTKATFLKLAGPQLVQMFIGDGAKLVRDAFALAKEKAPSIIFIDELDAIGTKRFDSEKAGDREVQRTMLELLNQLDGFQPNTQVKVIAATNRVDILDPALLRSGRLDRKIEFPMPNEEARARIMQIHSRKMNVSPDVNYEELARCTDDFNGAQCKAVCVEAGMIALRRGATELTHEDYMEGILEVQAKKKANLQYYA
inactive: [1] 0.014 | [2] -0.011 | [3] 0.046 | [4] 0.078 | [5] -0.024 | [6] -0.017 | [7] -0.053 | [8] -0.018 | [9] 0.049 | [10] -0.092 | [11] 0

PSMD7 (UniProt P51665)
Sequence of UniProt P51665 (P51665 whole entry, looked up): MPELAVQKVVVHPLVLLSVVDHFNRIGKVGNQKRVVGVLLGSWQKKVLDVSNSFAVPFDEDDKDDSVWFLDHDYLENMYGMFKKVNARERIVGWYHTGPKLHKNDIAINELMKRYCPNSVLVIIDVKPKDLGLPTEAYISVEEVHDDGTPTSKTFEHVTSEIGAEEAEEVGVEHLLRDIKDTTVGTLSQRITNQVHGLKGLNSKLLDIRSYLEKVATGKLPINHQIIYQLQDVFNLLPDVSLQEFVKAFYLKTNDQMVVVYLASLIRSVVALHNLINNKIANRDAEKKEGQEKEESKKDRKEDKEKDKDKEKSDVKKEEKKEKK
inactive: [1] -0.04 | [2] 0.001 | [3] -0.035 | [4] 0.029 | [5] -0.049 | [6] -0.002 | [7] -0.048 | [8] 0.016 | [9] 0.051 | [10] -0.089 | [11] 0.064

PRMT7 (UniProt Q9NVM4)
Sequence of UniProt Q9NVM4 (Q9NVM4 whole entry, looked up): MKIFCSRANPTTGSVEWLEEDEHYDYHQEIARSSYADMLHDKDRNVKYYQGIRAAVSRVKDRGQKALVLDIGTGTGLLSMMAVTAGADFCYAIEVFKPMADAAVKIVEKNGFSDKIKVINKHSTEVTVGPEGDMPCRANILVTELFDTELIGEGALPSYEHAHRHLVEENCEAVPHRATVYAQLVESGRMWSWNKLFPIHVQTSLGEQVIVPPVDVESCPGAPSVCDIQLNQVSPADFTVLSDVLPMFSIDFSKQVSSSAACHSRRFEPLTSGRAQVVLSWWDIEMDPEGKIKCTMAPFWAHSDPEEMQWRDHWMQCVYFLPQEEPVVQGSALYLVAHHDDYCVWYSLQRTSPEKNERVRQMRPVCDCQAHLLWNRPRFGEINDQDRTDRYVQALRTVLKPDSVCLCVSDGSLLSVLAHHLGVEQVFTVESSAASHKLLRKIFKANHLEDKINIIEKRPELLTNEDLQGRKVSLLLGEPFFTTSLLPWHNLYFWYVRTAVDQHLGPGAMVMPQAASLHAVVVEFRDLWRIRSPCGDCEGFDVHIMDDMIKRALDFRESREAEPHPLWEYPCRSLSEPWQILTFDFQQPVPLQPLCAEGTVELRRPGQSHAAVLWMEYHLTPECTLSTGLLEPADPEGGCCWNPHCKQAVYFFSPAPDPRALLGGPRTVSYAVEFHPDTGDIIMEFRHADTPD
inactive: [1] 0.034 | [2] -0.093 | [3] -0.165 | [4] -0.021 | [5] 0.026 | [6] -0.023 | [7] -0.032 | [8] 0.067 | [9] -0.103 | [10] -0.05 | [11] 0.055

PCK2 (UniProt Q16822)
Sequence of UniProt Q16822 (Q16822 whole entry, looked up): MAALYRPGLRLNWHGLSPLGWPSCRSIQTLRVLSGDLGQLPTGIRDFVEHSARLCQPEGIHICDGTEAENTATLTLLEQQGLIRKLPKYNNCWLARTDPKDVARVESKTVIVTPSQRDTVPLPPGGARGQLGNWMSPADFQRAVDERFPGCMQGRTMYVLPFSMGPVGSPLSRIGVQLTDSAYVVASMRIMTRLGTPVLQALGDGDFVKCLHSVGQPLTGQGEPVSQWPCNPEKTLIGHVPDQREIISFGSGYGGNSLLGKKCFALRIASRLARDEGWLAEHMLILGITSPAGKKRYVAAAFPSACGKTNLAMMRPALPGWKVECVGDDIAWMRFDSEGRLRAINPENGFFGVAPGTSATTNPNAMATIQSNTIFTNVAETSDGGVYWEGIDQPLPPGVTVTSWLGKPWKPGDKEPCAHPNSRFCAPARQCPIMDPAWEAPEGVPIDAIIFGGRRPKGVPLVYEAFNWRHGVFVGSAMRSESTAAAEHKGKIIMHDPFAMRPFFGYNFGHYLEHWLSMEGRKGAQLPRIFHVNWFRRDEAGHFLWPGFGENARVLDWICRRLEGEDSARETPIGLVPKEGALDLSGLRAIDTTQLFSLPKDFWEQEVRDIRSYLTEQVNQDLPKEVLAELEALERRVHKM
inactive: [1] 0 | [2] 0 | [3] -0.029 | [4] -0.013 | [5] 0.005 | [6] 0.004 | [7] 0.013 | [8] -0.025 | [9] -0.148 | [10] -0.032 | [11] -0.057

PRKAB1 (UniProt Q9Y478)
Sequence of UniProt Q9Y478 (Q9Y478 whole entry, looked up): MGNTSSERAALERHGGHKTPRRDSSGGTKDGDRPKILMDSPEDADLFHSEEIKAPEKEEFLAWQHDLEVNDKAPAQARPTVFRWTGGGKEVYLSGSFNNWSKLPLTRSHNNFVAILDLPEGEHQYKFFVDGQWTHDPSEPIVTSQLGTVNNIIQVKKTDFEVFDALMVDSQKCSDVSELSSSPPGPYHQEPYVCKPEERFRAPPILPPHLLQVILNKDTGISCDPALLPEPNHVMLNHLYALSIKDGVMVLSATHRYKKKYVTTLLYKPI
inactive: [1] -0.015 | [2] 0.186 | [3] -0.015 | [4] 0.035 | [5] 0.056 | [6] 0.063 | [7] 0.089 | [8] 0 | [9] -0.036 | [10] -0.067 | [11] -0.145

PIR (UniProt O00625)
Sequence of UniProt O00625 (O00625 whole entry, looked up): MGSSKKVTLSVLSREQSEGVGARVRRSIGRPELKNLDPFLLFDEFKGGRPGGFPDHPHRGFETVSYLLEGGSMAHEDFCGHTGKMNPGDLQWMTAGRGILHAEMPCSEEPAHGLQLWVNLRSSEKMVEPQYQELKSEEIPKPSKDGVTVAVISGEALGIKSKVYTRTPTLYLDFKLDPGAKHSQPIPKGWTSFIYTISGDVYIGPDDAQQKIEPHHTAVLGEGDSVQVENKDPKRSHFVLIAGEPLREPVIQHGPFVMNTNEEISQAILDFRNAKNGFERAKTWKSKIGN
inactive: [1] -0.047 | [2] -0.053 | [3] -0.195 | [4] -0.024 | [5] -0.022 | [7] -0.014 | [8] -0.038 | [9] -0.012 | [11] 0.028
active: [6] -0.625 | [10] 0.253

PLA2G15 (UniProt Q8NCC3)
Sequence of UniProt Q8NCC3 (Q8NCC3 whole entry, looked up): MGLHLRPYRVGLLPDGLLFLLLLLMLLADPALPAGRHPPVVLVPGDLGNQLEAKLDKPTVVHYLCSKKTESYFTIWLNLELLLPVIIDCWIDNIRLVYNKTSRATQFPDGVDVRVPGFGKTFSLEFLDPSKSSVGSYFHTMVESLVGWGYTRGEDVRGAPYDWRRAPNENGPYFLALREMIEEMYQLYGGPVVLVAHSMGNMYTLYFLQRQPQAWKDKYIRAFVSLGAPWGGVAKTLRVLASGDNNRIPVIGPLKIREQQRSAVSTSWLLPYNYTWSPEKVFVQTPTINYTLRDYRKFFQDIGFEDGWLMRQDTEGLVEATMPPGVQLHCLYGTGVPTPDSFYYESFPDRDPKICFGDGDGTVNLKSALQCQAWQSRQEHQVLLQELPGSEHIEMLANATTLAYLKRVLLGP
inactive: [1] 0.06 | [2] -0.042 | [3] -0.023 | [4] 0.001 | [5] 0.056 | [6] 0.073 | [8] 0.076 | [9] -0.074 | [10] -0.008 | [11] -0.063
active: [7] 0.279

PRPF38B (UniProt Q5VTL8)
Sequence of UniProt Q5VTL8 (Q5VTL8 whole entry, looked up): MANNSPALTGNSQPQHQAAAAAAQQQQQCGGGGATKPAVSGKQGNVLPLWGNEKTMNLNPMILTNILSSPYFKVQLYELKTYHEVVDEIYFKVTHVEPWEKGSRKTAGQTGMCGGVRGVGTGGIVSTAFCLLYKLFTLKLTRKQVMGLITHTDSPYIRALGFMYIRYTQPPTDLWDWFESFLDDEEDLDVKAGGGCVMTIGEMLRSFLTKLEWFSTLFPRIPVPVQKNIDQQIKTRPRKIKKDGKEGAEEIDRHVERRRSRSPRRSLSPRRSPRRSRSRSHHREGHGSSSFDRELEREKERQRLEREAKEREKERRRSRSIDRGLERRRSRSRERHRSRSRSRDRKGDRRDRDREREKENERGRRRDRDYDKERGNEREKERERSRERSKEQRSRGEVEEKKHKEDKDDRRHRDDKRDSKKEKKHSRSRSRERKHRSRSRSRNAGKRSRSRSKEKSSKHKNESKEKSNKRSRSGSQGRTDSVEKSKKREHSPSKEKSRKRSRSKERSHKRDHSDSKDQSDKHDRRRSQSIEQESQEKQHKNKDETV
inactive: [1] -0.199 | [2] -0.019 | [3] 0.017 | [4] -0.203 | [5] 0.006 | [6] 0.033 | [7] 0.028 | [8] -0.246 | [9] -0.006 | [10] -0.19 | [11] 0.032
